Values without a mark were called inactive. Records with an inconclusive call do not appear. The source made the active and inactive calls. Calls come from the whole dose curve; as a rule, active = well fitted curve in the direction sought with a large enough effect; inconclusive = small, poorly fitted or top-dose-only effect, or another doubt; inactive = no such curve, though single readings can be large; an effect the other way counts as inactive or inconclusive.

The target in assay [1] is Glutathione peroxidase 1 (Homo sapiens) (UniProt P07203). The experiment in a line: Primary qHTS Assay for Inhibitors of Recombinant Selenoprotein Glutathione Peroxidase 1 (GPX1) (AID 1845191). For activity, negative = inhibition: % is set by controls: 0 for no effect and ±100 for the full control effect. Note: nearly all actives have a fitted effect of over 65% in size. Note: potency is the fitted concentration of half-maximal effect. In a few lines: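 10 nM GPX1 + cpd, 30 min RT; start w/ 1 mM GSH, 0.5 mM cumene hydroperoxide, 0.5 mM NADPH, 100 nM GR, 0.01% BSA; buffer 50 mM Tris-HCl pH 7.5, 2 mM EDTA, 150 mM NaCl; Fl 340/450, 0 & 15 min.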
Chain of Glutathione peroxidase 1 (Homo sapiens) (P07203 whole entry, looked up): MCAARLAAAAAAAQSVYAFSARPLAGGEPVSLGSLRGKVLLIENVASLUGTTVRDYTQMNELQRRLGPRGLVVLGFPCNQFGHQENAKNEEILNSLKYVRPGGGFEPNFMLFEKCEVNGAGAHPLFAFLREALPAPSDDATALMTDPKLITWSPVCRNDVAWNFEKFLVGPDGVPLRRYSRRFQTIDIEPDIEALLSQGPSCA

Assay [2] deals with Phospholipid hydroperoxide glutathione peroxidase GPX4 (Homo sapiens) (UniProt P36969). The experiment in a line: Primary qHTS Assay for Inhibitors of Recombinant Selenoprotein Glutathione Peroxidase 4 (GPX4) (AID 1845192). Note: nearly all actives have a fitted effect of over 65% in size. Note: potency is the fitted concentration of half-maximal effect. In a few lines: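 NADPH consumption, followed by fluorescence at 340/450 nm between 0 and 15 min, reports GPX4 activity via coupled glutathione reductase (100 nM). Enzyme 200 nM was pre-exposed to compound 30 min; 0.5 mM cumene hydroperoxide and 1 mM GSH served as substrates.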
Chain of Phospholipid hydroperoxide glutathione peroxidase GPX4 (Homo sapiens) (P36969 whole entry, looked up): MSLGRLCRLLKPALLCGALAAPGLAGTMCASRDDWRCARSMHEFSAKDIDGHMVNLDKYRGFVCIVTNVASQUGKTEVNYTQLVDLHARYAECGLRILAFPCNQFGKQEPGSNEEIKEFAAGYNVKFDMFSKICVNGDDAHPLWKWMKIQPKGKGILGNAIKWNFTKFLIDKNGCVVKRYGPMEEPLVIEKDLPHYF
On the technique in general: Quantitative high-throughput screening tests each substance at several concentrations.

Assay [3] is described as follows: HepG2 viability counterscreen (readout 2: ATP content) against the NCATS DSHEA and TCM libraries (AID 1794840). Note: 0% is about no effect. In a few lines: (§1)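 HepG2 cells, 1,000/well, attached ~4 h, then exposed ~24 h at 37C to substances. Protease activity read by fluorescence of 25 uM GF-AFC (Ex/Em 380/510 nm) after 30 min; ATP then by CellTiter-Glo luminescence.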
On the technique in general: Counterscreens check selectivity or assay interference.

A short description of assay [4]: HepG2 viability counterscreen (readout 1: protease activity) against the NCATS DSHEA and TCM libraries (AID 1794841).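 Note: cells exposed to compounds for about 24 h before the protease read; 0% is about no effect.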 An outline of the steps: as §1
Assay [5] concerns the target Cytochrome P450 3A4 (Homo sapiens) (UniProt P08684). The assay is described as follows: qHTS for inhibitors of CYP3A4 against the NCATS DSHEA and TCM libraries (AID 1919971).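 Note: % is set by controls: 0 for no effect and ±100 for the full control effect; inhibition lowers luminescence from luciferin made by CYP3A4.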 In a few lines: (§2)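 Light output from converted D-luciferin reports remaining CYP activity. Compounds preincubate with enzyme and substrate for 15 min; NADPH regeneration (1x final) runs the reaction for 30-45 min.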

For assay [6], the target named is Cytochrome P450 2D6 (Homo sapiens) (UniProt P10635). The experiment in a line: qHTS for inhibitors of CYP2D6 against the NCATS DSHEA and TCM libraries (AID 1919972). Note: % is set by controls: 0 for no effect and ±100 for the full control effect. An outline of the steps:
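Steps: enzyme plus luciferin substrate dispensed; test substances pinned; 15 min RT; 1x NADPH regenerating solution added, 30–45 min RT protected from light; detection reagent, 30 min RT; luminescence measured. Minus-enzyme wells as background.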

The nature of assay [7]: KB-3-1 P-gp reporter qHTS against the NCATS DSHEA and TCM libraries (AID 1919975). Note: 0% is about no effect. In a few lines:
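Parental KB-3-1 cells, 500 cells/well, in DMEM with 10% FBS, exposed 72 h at 37 C to compounds in concentration-response. Viability read by CellTiter-Glo luminescence after 30 min at room temperature.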

Assay [8] can be described thus: qHTS Counterscreen for compound interference against the NCATS DSHEA and TCM libraries (AID 1919978).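 Note: compounds preincubated with 1 µM D-luciferin or buffer before detection reagent; % of control where 0% means no effect.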 The note with it: firefly luciferase detection reagent interference, luminescence. In a few lines: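 Firefly luciferase detection reagent was added after compounds (19.5 nM–39.8 uM final) had been incubated 15 min at room temperature with 1 uM D-luciferin or with 100 mM phosphate buffer alone. Luminescence was read after 30 min at room temperature.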

Assay [9] in a line: Dual reporter qHTS for agonist of Pregnane X Receptor (hPXR) against the NCATS DSHEA and TCM libraries: Fluorescence readout (AID 1920058). Note: 0% is about no effect. An outline of the steps:
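Measures viability of the PXR reporter HepG2 line by protease-substrate fluorescence (405/540 nm), taken 1 h after CellTiter-Fluor addition. Substances are tested as concentration series over a ~24 h exposure, with rifampicin as agonist control.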

The target in assay [10] is Nuclear receptor subfamily 1 group I member 2 (Homo sapiens) (UniProt O75469). The experiment in a line: Dual reporter qHTS for antagonist of Pregnane X Receptor (hPXR) against the NCATS DSHEA and TCM libraries: Luminescence Readout (AID 1920060).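 Note: HepG2 cells carrying hPXR luciferase reporter stimulated with rifampicin at 2 µM; 0% is about no effect.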 In a few lines:
(§3)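 hPXR-Luc HepG2 cells exposed 24 h at 37 C to compounds with 2 uM rifampicin in antagonist mode; luciferase luminescence measured by ONE-Glo, with CellTiter-Fluor viability read beforehand.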

Assay [11] is described as follows: Dual reporter qHTS for antagonist of Pregnane X Receptor (hPXR) against the NCATS DSHEA and TCM libraries: Fluorescence Readout (AID 1920061). Note: 0% is about no effect. In a few lines: as §3
The nature of assay [12]: qHTS profiling for inhibitors of Plasmodium falciparum proliferation (AID 504749).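 Note: 0% = DMSO vehicle and full inhibition = artemisinin control; nearly all actives have a fitted effect of over 60% in size.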 The note with it: P. falciparum in erythrocytes, SYBR Green DNA, 72 h, at 28.7 µM (top of the series). In a few lines:
(§4)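 Three-day growth assay of blood-stage parasites in erythrocytes (0.3% parasitemia, 2.5% hematocrit) at 37 C, 5% CO2, quantified by SYBR Green DNA staining after overnight detergent lysis.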

The test system of assay [13] is 3D7. The description is as above. The note with it: P. falciparum in erythrocytes, SYBR Green DNA, 72 h; series mostly up to 28.7 µM. An outline of the steps: as §4
The target of assay [14] is Cytochrome P450 1A2 (Homo sapiens) (UniProt P05177). The assay is described as follows: qHTS for inhibitors of CYPIA2 against the NCATS DSHEA and TCM libraries (AID 1919976).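 Note: light from luciferin formed by CYP1A2 from a pro-luciferin substrate; % is set by controls: 0 for no effect and ±100 for the full control effect.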 In a few lines:
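In this quantitative HTS, inhibition of recombinant human CYP1A2 was measured as loss of luciferin-derived luminescence. Turnover ran 30-45 min at RT after NADPH regeneration solution was added.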

Assay [15] addresses Cytochrome P450 2C19 (Homo sapiens) (UniProt P33261). The experiment in a line: qHTS for inhibitors of CYP2C19 against the NCATS DSHEA and TCM libraries (AID 1919974).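 Note: luminescence from luciferin released by CYP2C19 oxidation of a pro-luciferin substrate; % is set by controls: 0 for no effect and ±100 for the full control effect.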 An outline of the steps: as §2

Chain of Cytochrome P450 2D6 (Homo sapiens) (P10635 whole entry, looked up): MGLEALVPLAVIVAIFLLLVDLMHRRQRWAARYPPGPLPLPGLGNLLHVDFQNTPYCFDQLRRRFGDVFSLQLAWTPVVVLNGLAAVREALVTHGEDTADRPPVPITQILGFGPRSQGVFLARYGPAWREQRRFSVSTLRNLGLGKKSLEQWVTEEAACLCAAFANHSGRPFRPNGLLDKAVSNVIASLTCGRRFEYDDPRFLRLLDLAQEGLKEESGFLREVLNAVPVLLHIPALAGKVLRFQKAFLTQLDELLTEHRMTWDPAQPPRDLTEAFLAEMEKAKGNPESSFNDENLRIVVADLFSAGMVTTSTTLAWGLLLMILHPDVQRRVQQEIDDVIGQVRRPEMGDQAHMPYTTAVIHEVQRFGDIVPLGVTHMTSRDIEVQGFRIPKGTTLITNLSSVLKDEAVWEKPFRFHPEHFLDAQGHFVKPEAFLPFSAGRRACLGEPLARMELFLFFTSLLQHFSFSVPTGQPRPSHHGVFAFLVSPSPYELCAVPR
Chain of Nuclear receptor subfamily 1 group I member 2 (Homo sapiens) (O75469 whole entry, looked up): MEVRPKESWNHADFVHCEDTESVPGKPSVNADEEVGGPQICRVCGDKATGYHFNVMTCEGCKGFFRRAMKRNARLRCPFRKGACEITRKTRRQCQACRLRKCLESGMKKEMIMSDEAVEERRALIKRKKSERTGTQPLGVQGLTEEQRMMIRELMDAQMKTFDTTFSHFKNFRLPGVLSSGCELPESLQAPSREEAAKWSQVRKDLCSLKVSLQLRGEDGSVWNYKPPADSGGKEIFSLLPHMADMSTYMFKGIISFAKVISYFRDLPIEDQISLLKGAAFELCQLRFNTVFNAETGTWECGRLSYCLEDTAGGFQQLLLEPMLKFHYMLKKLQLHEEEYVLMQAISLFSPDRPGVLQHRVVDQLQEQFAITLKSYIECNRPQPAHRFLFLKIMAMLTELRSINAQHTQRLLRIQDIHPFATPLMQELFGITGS
Chain of Cytochrome P450 3A4 (Homo sapiens) (P08684 whole entry, looked up): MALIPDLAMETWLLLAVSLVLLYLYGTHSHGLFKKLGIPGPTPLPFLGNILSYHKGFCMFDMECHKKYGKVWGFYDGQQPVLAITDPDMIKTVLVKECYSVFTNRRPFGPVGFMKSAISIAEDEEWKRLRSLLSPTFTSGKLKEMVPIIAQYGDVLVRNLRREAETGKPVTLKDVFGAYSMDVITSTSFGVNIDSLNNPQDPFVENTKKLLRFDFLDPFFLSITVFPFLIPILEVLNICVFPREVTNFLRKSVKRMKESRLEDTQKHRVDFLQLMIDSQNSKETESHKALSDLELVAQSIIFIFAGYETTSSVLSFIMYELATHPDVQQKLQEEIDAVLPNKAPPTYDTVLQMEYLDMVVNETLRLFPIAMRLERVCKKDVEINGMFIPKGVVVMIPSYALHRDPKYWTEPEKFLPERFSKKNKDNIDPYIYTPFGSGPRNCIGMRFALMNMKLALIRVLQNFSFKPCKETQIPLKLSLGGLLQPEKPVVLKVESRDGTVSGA
Chain of Cytochrome P450 1A2 (Homo sapiens) (P05177 whole entry, looked up): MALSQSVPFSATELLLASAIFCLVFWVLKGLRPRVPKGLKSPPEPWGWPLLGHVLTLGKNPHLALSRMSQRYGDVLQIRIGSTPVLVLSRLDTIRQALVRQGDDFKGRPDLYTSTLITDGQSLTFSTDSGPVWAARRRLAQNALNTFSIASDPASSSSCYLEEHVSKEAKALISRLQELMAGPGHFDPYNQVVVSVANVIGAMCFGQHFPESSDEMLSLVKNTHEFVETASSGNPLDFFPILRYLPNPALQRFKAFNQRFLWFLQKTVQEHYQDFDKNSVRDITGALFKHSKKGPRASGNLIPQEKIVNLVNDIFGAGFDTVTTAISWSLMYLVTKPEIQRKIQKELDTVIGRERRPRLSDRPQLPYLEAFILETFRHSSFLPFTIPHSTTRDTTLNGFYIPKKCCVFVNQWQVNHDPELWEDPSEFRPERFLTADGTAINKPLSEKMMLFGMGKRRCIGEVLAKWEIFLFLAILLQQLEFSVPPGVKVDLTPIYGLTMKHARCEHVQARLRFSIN
Chain of Cytochrome P450 2C19 (Homo sapiens) (P33261 whole entry, looked up): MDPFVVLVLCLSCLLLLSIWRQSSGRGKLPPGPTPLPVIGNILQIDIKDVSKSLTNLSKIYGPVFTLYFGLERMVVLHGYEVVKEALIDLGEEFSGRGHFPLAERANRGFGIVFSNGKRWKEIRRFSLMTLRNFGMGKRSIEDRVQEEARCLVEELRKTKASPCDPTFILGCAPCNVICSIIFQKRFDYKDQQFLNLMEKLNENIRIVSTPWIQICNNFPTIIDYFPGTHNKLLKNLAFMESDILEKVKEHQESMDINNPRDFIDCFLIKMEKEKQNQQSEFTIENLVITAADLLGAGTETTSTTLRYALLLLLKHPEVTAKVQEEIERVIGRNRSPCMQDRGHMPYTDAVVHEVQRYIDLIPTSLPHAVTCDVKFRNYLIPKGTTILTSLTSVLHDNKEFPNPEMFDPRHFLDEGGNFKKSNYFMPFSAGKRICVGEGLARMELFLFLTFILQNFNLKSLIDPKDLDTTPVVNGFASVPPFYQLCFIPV

Turning to `CC(C)(O/N=C(\C(=O)N[C@@H]1C(=O)N2C(C(=O)[O-])=C(C[n+]3ccccc3)CS[C@H]12)c1csc(N)n1)C(=O)O`, in assay [1], the Potency is 7.85 µM (active).
Regarding `C[S+](C)CCC(N)C(=O)O` (stereo not drawn), the Potency entry in assay [1] and in [2] was “inactive” each time.
On to `CCCCCCCCCCCC(=O)OCC(O)CO` (stereo not drawn), for which the molecule was classed as inactive in assay [3], in assay [4], in [5], in assay [6], in assay [7] and in assay [9]. Also, the molecule was called inactive in assay [10] and in assay [11]. In addition, the Potency result in [1], in assay [2] and in assay [13] was “inactive” throughout. In assay [8], the max response was 2.27%. For the same molecule, the activity, negative = inhibition was 0.724% in [12] (parasite line A) and -1.86% in assay [12] (parasite line B).
Take `NC(=O)OCC(O)COc1ccc(Cl)cc1` (stereo not drawn): the Potency result in [1] and in assay [2] was “inactive” each time.
Regarding `CC(C)=CCC/C(C)=C/CC/C(C)=C/CC/C(C)=C/CC1=C(C)C(=O)c2ccccc2C1=O`, the molecule was classed as inactive in [3], in assay [4], in [6], in assay [9], in assay [10] and in assay [11]. For the same molecule, the Potency result in assay [1] and in [14] was “inactive” throughout. Moreover, the max response in [8] was -2.14%.
For the molecule `CCCCC(=O)O[C@H]1CC[C@H]2[C@@H]3CCc4cc(O)ccc4[C@H]3CC[C@]12C`, the Potency entry in [1] and in assay [2] was “inactive” throughout.
As to `CCCC1C(=O)N2C(N(C)C)=Nc3ccc(C)cc3N2C1=O` (stereo not drawn), the Potency entry in [1] was “inactive”.
As for `Nc1nc(/C(=C/CC(=O)O)C(=O)N[C@@H]2C(=O)N3C(C(=O)O)=CCS[C@H]23)cs1`, the Potency in assay [1] is 9.04 µM (active).
For the molecule `CO/N=C(\C(=O)N[C@@H]1C(=O)N2C(C(=O)O)=C(CSc3nnnn3C)CS[C@H]12)c1csc(N)n1`, the Potency in assay [1] is 11.4 µM (active).
With `CCCCC/C=C\C/C=C\C/C=C\CCCCC(=O)O`, the activity change, negative = cytotoxic in [3] was -4.42% [at 3.42 µM]. The activity change, negative = inhibition is 15.8% [at 3.42 µM] in assay [4]; 10.3% [at 4.27 µM] in assay [5]; 3.71% [at 4.27 µM] in assay [6]; 19.3% [at 4.27 µM] in [15]; -0.723% [at 3.26 µM] in [7]; 7.42% [at 4.62 µM] in [14]. Further, the results for the activity change, negative = inhibition in assay [10] and in assay [11] were -11% [at 5 µM] and 4.34% [at 5 µM], respectively. Moreover, the Potency entry in assay [1] and in [13] was “inactive” each time. Further, the Potency in [2] is 8.91 µM (active). For the same molecule, in assay [8], the max response is -1.8%. The activity, negative = inhibition in assay [12] (parasite line A) is -2.11%; in assay [12] (parasite line B), -8.25%.
With `CC/C=C\C/C=C\C/C=C\C/C=C\C/C=C\C/C=C\CCC(=O)O`, the molecule was called inactive in [3], in [4], in assay [5], in [7], in assay [9] and in assay [10]. Also, the outcome in [11] was inactive. Moreover, the Potency entry in assay [1], in [14] and in assay [13] was “inactive” in each case. In [8], the max response was -0.949%. Further, the activity, negative = inhibition in [12] (parasite line A) was -24.9%; in assay [12] (parasite line B), -13.6%.
In the case of `NC[C@@H]1O[C@H](O[C@H]2[C@@H](O)[C@H](O[C@@H]3[C@@H](O)[C@H](N)C[C@H](N)[C@H]3O[C@H]3O[C@H](CO)[C@@H](O)[C@H](O)[C@H]3N)O[C@@H]2CO)[C@H](N)[C@@H](O)[C@@H]1O`, the values for the outcome in assay [1] and in assay [2] were “inactive [at 0.4 µM]” and “inactive [at 0.409 µM]”, respectively.

The record behind these values is PubChem BioAssay (NCATS).
